From PubChem BioAssay
Calls of active or inactive are those of the source. Unless noted, how the calls were made is not given here.

Tests used:
[1] = compound effects on lung adenocarcinoma cell viability – A549, calcein-AM fluorescence, 48 h, basal, profiling panel (AID 1162); conditions: higher = more signal; further: test concentration not given here
[2] = compound effects on differentiated 3T3-L1 adipocyte viability – cell-based, 3T3-L1 adipocytes, calcein-AM fluorescence, 48 h, basal, profiling panel (AID 1163); conditions: 3T3-L1 adipocytes viability, higher = more signal; further: test concentration not given here
[3] = compound effects on hepatocellular carcinoma cell viability – HepG2, calcein-AM fluorescence, 48 h, basal, profiling panel (AID 1164); conditions: higher = more signal; further: test concentration not given here
[4] = compound effects on multiple myeloma cell viability – MM1S, calcein-AM fluorescence, 48 h, basal, profiling panel (AID 1165); conditions: higher = more signal; further: test concentration not given here
[5] = calcein-AM signal in unstimulated myeloma cells – cell-based, calcein-AM fluorescence, 48 h, PK04 Diversity Set, profiling panel (AID 1166); conditions: RPMI8226 myeloma viability, higher = more signal;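 further: cells grown under basal conditions without added stimulus; test concentration not given here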
[6] = JC-1 mitochondrial signal, unstimulated HepG2 cells – cell-based, JC-1 fluorescence, 24 h, 100 nL compound, profiling panel (AID 1167); conditions: HepG2 mitochondrial potential, higher = more signal; further: test concentration not given here
[7] = JC-1 mitochondrial signal, unstimulated adipocytes – cell-based, JC-1 fluorescence, 3T3-L1 adipocytes, 24 h, 100 nL compound, profiling panel (AID 1168); conditions: JC-1 mitochondrial fluorescence, higher = more signal, called active from +8 up or from −8 down; further: test concentration not given here
[8] = JC-1 mitochondrial signal, unstimulated myeloma cells – cell-based, JC-1 fluorescence, RPMI8226, 24 h, 100 nL compound, profiling panel (AID 1169); conditions: JC-1 mitochondrial potential fluorescence, higher = more signal; further: test concentration not given here
[9] = JC-1 mitochondrial signal, unstimulated MM1S myeloma – cell-based, JC-1 fluorescence, 24 h, 100 nL compound, profiling panel (AID 1170); conditions: MM1S mitochondrial potential, higher = more signal; further: test concentration not given here
[10] = resazurin metabolic signal in A549 cells – cell-based, resazurin fluorescence, 24 h, PK04 Diversity Set, profiling panel (AID 1171); conditions: A549 viability, higher = more signal, called active from +8 up or from −8 down; further: test concentration not given here
[11] = resazurin metabolic signal in HepG2 cells – cell-based, resazurin fluorescence, 24 h, PK04 Diversity Set, profiling panel (AID 1172); conditions: HepG2 viability, higher = more signal; further: test concentration not given here
[12] = budding yeast growth changes without added modifier – OD600, strain BY4716, 24 h, basal condition, primary screen (AID 1173); conditions: S. cerevisiae BY4716 growth, OD600, 24 h; higher = more signal, called active from +8 up or from −8 down
[13] = viability profiling in MM1S myeloma cells – cell-based, resazurin fluorescence, basal, 24 h, PK04 Diversity Set, profiling panel (AID 1174); conditions: higher = more signal, called active from +8 up or from −8 down; further: test concentration not given here
[14] = target: Dihydroorotate dehydrogenase (quinone), mitochondrial (Plasmodium falciparum (isolate 3D7)) (UniProt Q08210); experiment: inhibition of P. falciparum DHODH – biochemical, C-terminal His tag, absorbance 600 nm, primary screen (AID 1175); conditions: PfDHODH enzyme, DCIP absorbance 600 nm; higher = more signal, called active from +8 up or from −8 down;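 further: recombinant parasite enzyme with a five histidine tag at its C terminus; test concentration not given here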
[15] = inhibition of PAO1 biofilm formation – strain PAO1, LB-PBS medium, absorbance 600 nm, primary screen (AID 1176); further: test concentration not given here; conditions: P. aeruginosa PAO1 growth/biofilm, A600, 12 h; higher = more signal
[16] = growth modulation of vineyard yeast isolate – strain RM11-1a, OD600, basal, 24 h, primary screen (AID 1177);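 further: cultures grown under basal conditions with no added stressor; test concentration not given here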; conditions: S. cerevisiae RM11-1a growth, OD600, 24 h; higher = more signal, called active from +8 up or from −8 down
[17] = growth of efflux-deficient E. coli DRC39 – strain DRC39, OD650, 24 h, E. coli filamentation inducers, primary screen (AID 1178);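 further: growth measured as culture turbidity by optical density at 650 nm; test concentration not given here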; conditions: E. coli DRC39 acrAB, higher = more signal, called active from +8 up or from −8 down
[18] = growth of efflux-deficient E. coli DRC39 – strain DRC39, OD650, 48 h, E. coli filamentation inducers, primary screen (AID 1179);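 further: screen aims at cell division blockers that make cells filament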; conditions: E. coli DRC39 delta-acrAB growth, higher = more signal, called active from +8 up or from −8 down
[19] = viability profiling in RPMI8226 myeloma cells – cell-based, resazurin fluorescence, basal, 24 h, PK04 Diversity Set, profiling panel (AID 1180); conditions: higher = more signal;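 further: RPMI8826 multiple myeloma cell line at 5000 cells per well; test concentration not given here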
[20] = target: E3 ubiquitin-protein ligase XIAP (Homo sapiens) (UniProt P98170); experiment: small molecules binding XIAP protein – biophysical, small-molecule microarray, fluorescence 635 nm, primary screen (AID 1181); conditions: higher = more signal;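 further: score merges 667 nm emission and signal to noise over triplicate slides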
E3 ubiquitin-protein ligase XIAP (Homo sapiens), sequence (P98170 whole entry, looked up): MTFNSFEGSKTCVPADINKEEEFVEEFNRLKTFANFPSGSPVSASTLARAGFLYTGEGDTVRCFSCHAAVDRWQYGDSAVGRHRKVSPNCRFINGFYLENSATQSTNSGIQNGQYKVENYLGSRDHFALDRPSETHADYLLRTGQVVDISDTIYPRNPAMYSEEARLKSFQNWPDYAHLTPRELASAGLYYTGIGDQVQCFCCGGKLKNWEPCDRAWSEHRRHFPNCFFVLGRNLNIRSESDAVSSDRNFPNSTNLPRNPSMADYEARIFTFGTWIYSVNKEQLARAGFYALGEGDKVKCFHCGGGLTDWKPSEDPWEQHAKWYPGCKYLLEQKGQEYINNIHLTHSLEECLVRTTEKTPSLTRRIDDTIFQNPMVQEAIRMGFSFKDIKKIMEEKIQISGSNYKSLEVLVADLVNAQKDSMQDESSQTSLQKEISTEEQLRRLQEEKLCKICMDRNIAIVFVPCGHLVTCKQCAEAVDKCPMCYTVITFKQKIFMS

Dihydroorotate dehydrogenase (quinone), mitochondrial (Plasmodium falciparum (isolate 3D7)), sequence (Q08210 whole entry, looked up): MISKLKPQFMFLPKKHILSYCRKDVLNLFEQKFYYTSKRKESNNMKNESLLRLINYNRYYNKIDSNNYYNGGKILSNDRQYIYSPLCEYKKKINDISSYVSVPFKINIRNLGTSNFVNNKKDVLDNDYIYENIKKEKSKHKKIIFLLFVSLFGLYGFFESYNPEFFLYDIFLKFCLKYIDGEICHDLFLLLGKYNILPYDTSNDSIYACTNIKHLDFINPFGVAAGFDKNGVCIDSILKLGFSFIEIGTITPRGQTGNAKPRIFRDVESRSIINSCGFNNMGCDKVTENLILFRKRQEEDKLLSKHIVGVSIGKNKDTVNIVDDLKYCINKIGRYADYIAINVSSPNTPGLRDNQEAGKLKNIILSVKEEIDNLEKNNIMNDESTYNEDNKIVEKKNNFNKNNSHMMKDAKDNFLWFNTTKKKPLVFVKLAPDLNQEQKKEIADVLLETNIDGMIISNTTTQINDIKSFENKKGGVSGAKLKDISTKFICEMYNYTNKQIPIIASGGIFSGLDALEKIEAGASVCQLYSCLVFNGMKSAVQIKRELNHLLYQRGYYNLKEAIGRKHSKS

Structure (SMILES)	z-score [1]	z-score [2]	z-score [3]	z-score [4]	z-score [5]	z-score [6]	z-score [7]	z-score [8]	z-score [9]	z-score [10]	z-score [11]	z-score [12]	z-score [13]	composite z-score [14]	z-score [15]	z-score [16]	z-score [17]	z-score [18]	z-score [19]	composite z-score [20]
CCOC(=O)CCN1C(=O)[C@H]2[C@H]3[C@H](O)[C@H](O)CC(=NNC(=O)OCc4ccccc4)[C@H]3CC[C@H]2C1=O	0.391	1.33	-0.222	0.357	-0.0554	-0.952	-0.223 (inactive)	-0.0449	0.435	-0.367 (inactive)	-0.0842	-0.712 (inactive)	-0.364 (inactive)	-0.192 (inactive)	1.1 (inactive)	-1.26 (inactive)	-0.213 (inactive)	-0.354 (inactive)	0.0536	-0.163
CC(C)=CCCC(C)=CCON=C1C[C@@H](O)[C@@H](O)[C@@H]2[C@@H]3C(=O)N(c4cccc(Oc5ccccc5)c4)C(=O)[C@@H]3CC[C@H]12	0.0267	-0.796	0.285	-1.97	0.504	-0.253	0.496 (inactive)	-0.203	-0.907	0.533 (inactive)	1.05	0.681 (inactive)	0.674 (inactive)	-0.141 (inactive)	-0.0849 (inactive)	0.668 (inactive)	0.599 (inactive)	0.15 (inactive)	0.157	-0.102
COCC#Cc1ccc([C@@H]2N[C@H](C(=O)O)CC[C@H]2C)cc1	0.681	-0.269	0.654	0.391	1.14	0.816	0.727 (inactive)	-0.859	0.839	-0.488 (inactive)	-0.041	-1.71 (inactive)	0.525 (inactive)	-1.53 (inactive)	0.143 (inactive)	-2.45 (inactive)	0.966 (inactive)	-0.94 (inactive)	-0.293	-0.416
CCN1C(C)=C(C(=O)OC)[C@@H](c2ccccc2)N2C(=O)[C@](O)(C(=O)OC)CC(C(C)=O)=C12	0.836	-0.697	0.634	0.339	0.791	0.93	0.935 (inactive)	0.138	0.146	-0.256 (inactive)	-0.0348	-1.38 (inactive)	0.136 (inactive)	-1.27 (inactive)	-0.242 (inactive)	-0.695 (inactive)	0.538 (inactive)	0.866 (inactive)	-0.11	0.0264
CO[C@@H](C1CCCCC1)[C@@H](C)[C@H](OCc1cccc(Br)c1)[C@@H](C)CO	-2.34	-0.348	-2.22	-3.02	-4.04	-4.59	0.408 (inactive)	-1.11	-0.184	-1.21 (inactive)	0.414	-2.13 (inactive)	-0.885 (inactive)	0.0434 (inactive)	-0.127 (inactive)	-0.0839 (inactive)	-0.275 (inactive)	-0.776 (inactive)	-0.835	-0.16
CC(C)=NO[C@@H](C)c1cn([C@H](CO)Cc2ccccc2)nn1	0.308	0.343	1.17	0.182	-0.428	0.614	0.0209 (inactive)	0.386	0.514	-1.35 (inactive)	-1.27	-1.16 (inactive)	-0.597 (inactive)	-1.44 (inactive)	0.0889 (inactive)	-2.2 (inactive)	0.0116 (inactive)	-1.77 (inactive)	-1.18	0.314
O=C1[C@H]2[C@H]3[C@H](O)[C@H](O)CC(=NOC[C@@H](O)COCc4ccco4)[C@@H]3CC[C@H]2C(=O)N1Cc1ccccc1	-0.355	-0.886	-0.297	0.727	0.693	-0.083	-0.278 (inactive)	-0.271	-0.782	1.06 (inactive)	0.379	-1.64 (inactive)	-0.737 (inactive)	-0.137 (inactive)	-1.01 (inactive)	-0.426 (inactive)	0.17 (inactive)	0.616 (inactive)	0.569	-0.194
COC(=O)[C@H](C)NC(=O)CCC1CC(OC(=O)NCc2ccc3c(c2)OCO3)CC2(CCCC(COC(=O)NCCCN3CCCC3=O)O2)O1 (stereo not given in full)	-0.516	-0.232	-1.09	-0.375	-0.322	-0.815	-0.019 (inactive)	-0.838	0.224	0.468 (inactive)	0.161	0.58 (inactive)	-0.0358 (inactive)	0.184 (inactive)	0.226 (inactive)	1.04 (inactive)	0.7 (inactive)	-0.028 (inactive)	0.0805	-0.245
CC(C)[C@@H](OCc1ccccc1)[C@H](C)C=NOC[C@@H](O)[C@H]1O[C@@H]2OC(C)(C)O[C@@H]2[C@H]1O	-0.205	-0.132	-0.292	0.592	0.322	-0.719	-1.58 (inactive)	0.13	0.461	-0.665 (inactive)	-0.752	-0.848 (inactive)	-0.587 (inactive)	0.188 (inactive)	0.241 (inactive)	1.28 (inactive)	0.0024 (inactive)	-1.79 (inactive)	-0.766	0.191
